# From PubChem BioAssay (NCATS)
# Records with an inconclusive call do not appear. Unmarked numbers belong to inactive results. Active and inactive are the calls of the source. Calls follow the shape of the dose curve; as a rule, active = well fitted inhibition curve with a large enough effect; inconclusive = small, poorly fitted or top-dose-only effect; inactive = flat fitted curve, though single readings scatter. Where a SMILES comes first, the peptide text is derived from it. Bridges are numbered along the chain shown (N, C = ends). [ ]: non-standard residue; d: D form. The star is where a group is joined. X2 = CC[C@H](C)CCCCC(=O)*; Dab = NCC[C@H](N)C(=O)O
# Target: Voltage-gated inwardly rectifying potassium channel KCNH2 (Homo sapiens) (UniProt Q12809)
# Sequence (Q12809 whole entry, looked up): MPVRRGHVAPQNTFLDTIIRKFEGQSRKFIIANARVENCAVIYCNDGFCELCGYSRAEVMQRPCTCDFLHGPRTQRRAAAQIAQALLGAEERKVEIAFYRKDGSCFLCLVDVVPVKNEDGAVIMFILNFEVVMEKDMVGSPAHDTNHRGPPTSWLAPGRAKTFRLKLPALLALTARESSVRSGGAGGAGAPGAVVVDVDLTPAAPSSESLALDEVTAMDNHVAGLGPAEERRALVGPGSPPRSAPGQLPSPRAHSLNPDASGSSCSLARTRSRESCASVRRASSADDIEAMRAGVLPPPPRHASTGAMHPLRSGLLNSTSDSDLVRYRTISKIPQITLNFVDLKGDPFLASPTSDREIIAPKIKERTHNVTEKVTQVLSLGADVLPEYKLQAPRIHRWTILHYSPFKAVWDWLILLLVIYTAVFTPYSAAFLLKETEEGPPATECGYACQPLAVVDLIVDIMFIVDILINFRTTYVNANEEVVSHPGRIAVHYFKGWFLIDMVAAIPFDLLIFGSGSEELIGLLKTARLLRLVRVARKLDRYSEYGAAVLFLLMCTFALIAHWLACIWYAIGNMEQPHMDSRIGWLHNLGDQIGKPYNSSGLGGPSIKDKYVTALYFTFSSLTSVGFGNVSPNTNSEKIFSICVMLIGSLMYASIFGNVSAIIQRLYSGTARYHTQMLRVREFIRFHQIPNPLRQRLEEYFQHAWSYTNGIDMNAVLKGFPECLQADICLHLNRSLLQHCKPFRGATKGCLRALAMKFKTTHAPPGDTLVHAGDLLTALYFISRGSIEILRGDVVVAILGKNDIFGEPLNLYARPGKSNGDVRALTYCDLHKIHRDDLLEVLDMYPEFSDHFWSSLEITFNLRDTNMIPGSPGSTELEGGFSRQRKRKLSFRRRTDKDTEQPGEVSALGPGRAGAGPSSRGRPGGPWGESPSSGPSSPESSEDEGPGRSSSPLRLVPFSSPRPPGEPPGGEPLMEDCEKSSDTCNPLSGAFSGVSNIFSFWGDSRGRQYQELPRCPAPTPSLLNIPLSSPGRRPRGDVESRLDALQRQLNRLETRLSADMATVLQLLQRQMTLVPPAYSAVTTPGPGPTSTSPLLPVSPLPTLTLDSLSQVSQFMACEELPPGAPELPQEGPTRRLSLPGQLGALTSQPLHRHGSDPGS
# Test: qHTS Assay for Small Molecule Inhibitors of the Human hERG Channel Activity (AID 588834);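 also: lower thallium flux fluorescence means stronger hERG block; nearly all actives have a fitted effect of over 50% in size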; as to activity change, negative = inhibition: top concentration of the series differs between compounds
# Settings: U2OS BacMam hERG, FluxOR thallium flux fluorescence; series mostly up to 46.1 µM; activity change, negative = inhibition: at the top concentration
# Summary of the method: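 Thallium-flux (FluxOR) read-out on FDSS: fluorescence read 10 s before and 2 min after stimulation buffer. hERG-BacMam-transduced U2OS cells, compound exposure about 10 min. AC50 by standard Hill equation.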
# % is scaled to controls: 0 for no effect and ±100 for the full control effect; potency is read from the fitted curve at half-maximal effect.
Structure (SMILES),"activity change, negative = inhibition",Potency
C[C@@H]1O[C@@H](OC[C@H]2O[C@@H](Oc3c(-c4ccc(OCCO)c(OCCO)c4)oc4cc(OCCO)cc(O)c4c3=O)[C@H](O)[C@@H](O)[C@@H]2O)[C@H](O)[C@H](O)[C@H]1O,-0.235%,
CC(=O)OCC1=C(C(=O)O)N2C(=O)[C@@H](NC(=O)Cc3ccccc3)[C@H]2SC1,3.07%,
Cc1ccc(S(=O)(=O)NC(=O)N[C@@H](C)Cc2ccccc2)cc1,13.4%,
C=CC1=C(C(=O)O)N2C(=O)[C@@H](NC(=O)/C(=N/OCC(=O)O)c3csc(N)n3)[C@H]2SC1 (stereo in doubt),1.33% [at 20.6 µM],
NC(=O)[C@@H]1C[C@]2(NC(=O)NC2=O)c2cc(F)ccc2O1,11.6%,
CCCCC(O)c1ccccc1 (configuration not stated),-10.1%,
C[S+](C)CCC(N)C(=O)O (configuration not stated),-3.92%,
COc1ccc2cc([C@H](C)CO)ccc2c1,6.8%,
CC(C)C[C@@H](NC(=O)[C@@H](O)[C@H](N)Cc1ccccc1)C(=O)O,7.66%,
O=C(CO)[C@@H](O)[C@H](O)[C@@H](O)C(=O)O,5.61%,
COC(=O)[C@H]1[C@H]2C[C@@H]3c4[nH]c5cc(OC)ccc5c4CCN3C[C@H]2C[C@H](OC)[C@@H]1OC,,4.47 µM (active)
NS(=O)(=O)c1cc2c(cc1Cl)NC(Cc1ccccc1)NS2(=O)=O (configuration not stated),0.179%,
CC[C@H]1OC(=O)C[C@@H](O)[C@H](C)[C@@H](O[C@@H]2O[C@H](C)[C@@H](O[C@H]3C[C@@](C)(O)[C@@H](O)[C@H](C)O3)[C@H](N(C)C)[C@H]2O)[C@@H](CC=O)C[C@@H](C)C(=O)/C=C/C(C)=C/[C@@H]1CO[C@@H]1O[C@H](C)[C@@H](O)[C@@H](OC)[C@H]1OC,11.2%,
C[C@@H]1C[C@H]2[C@@H]3CCC4=CC(=O)C=C[C@]4(C)[C@@]3(F)[C@@H](O)C[C@]2(C)[C@@]1(O)C(=O)COC(=O)c1cccc(S(=O)(=O)O)c1,16.2%,
COc1ccc2c(c1)N(C[C@H](C)CN(C)C)c1ccccc1S2,,8.91 µM (active)
C#C[C@]1(O)CC[C@H]2[C@@H]3CCC4=C(CCC(=O)C4)[C@H]3CC[C@@]21C,16.2% [at 20.6 µM],
NC(=O)OCC(O)COc1ccc(Cl)cc1 (configuration not stated),2.72% [at 20.6 µM],
O=C(O)[C@@H]1C[C@H](CP(=O)(O)O)CCN1,8.36%,
COC1[C@@H](O[C@@H]2O[C@H](C)[C@@H](O[C@H]3C[C@@](C)(O)[C@H](OC(=O)CC(C)C)[C@H](C)O3)[C@H](N(C)C)[C@H]2O)[C@@H](CC=O)C[C@@H](C)[C@@H](O)/C=C/C=C/C[C@@H](C)OC(=O)C[C@H]1OC(C)=O (some centres not stated),0.454% [at 20.6 µM],

Structure (SMILES),"activity change, negative = inhibition",Potency
C=C1CC[C@H](O)CC1=C/C=C1\CCC[C@]2(C)[C@@H]([C@H](C)/C=C/[C@H](C)C(C)C)CC[C@@H]12,-9.25%,
O=C(O)CN(CC(=O)O)CC1=CC2C(=CC1=O)Oc1cc(O)c(CN(CC(=O)O)CC(=O)O)cc1C21OC(=O)c2ccccc21 (configuration not stated),,0.891 µM (active)
O=[N+]([O-])O[C@@H]1CO[C@H]2[C@@H]1OC[C@@H]2O,4.03%,
CO[C@@]1(NC(=O)C2SC(=C(C(N)=O)C(=O)O)S2)C(=O)N2C(C(=O)O)=C(CSc3nnnn3C)CS[C@@H]21 (some centres not stated),,7.08 µM (active)
CC(O)[C@H]1CC[C@H]2[C@@H]3CC[C@@H]4C[C@@H](O)CC[C@]4(C)[C@H]3CC[C@]12C (some centres not stated),-11.5%,
C=C1c2c(Cl)ccc(O)c2C(O)=C2C(=O)[C@]3(O)C(O)=C(C(N)=O)C(=O)[C@@H](N(C)C)[C@@H]3[C@@H](O)[C@H]12,10.5% [at 20.6 µM],
O=C1CC[C@@H](C(=O)N[C@H]2C[C@@H]2c2ccccc2)N1,21.5%,
OCCN1CCN(CC/C=C2/c3ccccc3Sc3ccc(Cl)cc32)CC1,,1.58 µM (active)
NC(=O)c1ccc[n+]([C@@H]2O[C@H](COP(=O)([O-])OP(=O)(O)OC[C@H]3O[C@@H](n4cnc5c(N)ncnc54)[C@H](O)[C@@H]3O)[C@@H](O)[C@H]2O)c1,-2.86% [at 20.6 µM],
C=C1CC[C@H](O)C/C1=C\C=C1/CCC[C@]2(C)[C@@H]([C@H](C)CCCC(C)C)CC[C@@H]12,-30%,
COc1c(O[C@@H]2O[C@H](CO)[C@@H](O)[C@H](O)[C@H]2O)cc2c(c1OC)-c1ccc(SC)c(=O)cc1[C@@H](NC(C)=O)CC2,5.55% [at 20.6 µM],
O=C[C@H](O)[C@@H](O)[C@@H](O)[C@H](O)CO,0.0908%,
CO[C@H]1O[C@@H]2O[C@@]3(C)CC[C@H]4[C@H](C)CC[C@@H]([C@H]1C)[C@@]24OO3,-0.525%,
CC[C@H](C)CCCCC(=O)N[C@@H](CCN)C(=O)N[C@H](C(=O)N[C@@H](CCN)C(=O)N[C@H]1CCNC(=O)[C@@H]([C@H](C)O)NC(=O)[C@H](CCN)NC(=O)[C@H](CCN)NC(=O)[C@H](CC(C)C)NC(=O)[C@@H](CC(C)C)NC(=O)[C@H](CCN)NC1=O)[C@@H](C)O (X2-[Dab]T[Dab][Dab][Dab][dL]L[Dab][Dab][dT]; lactam 4-C),1.35% [at 20.6 µM],
CN[C@@H]1[C@@H](O)[C@@H](O[C@@H]2[C@@H](O)[C@H](O[C@H]3O[C@H](CN)[C@@H](O)[C@H](O)[C@H]3O)[C@@H](N)C[C@H]2NC(=O)C(O)CN)OC[C@]1(C)O (some centres not stated),16.3%,
CCCCC[C@H](O)/C=C/[C@H]1[C@H](O)CC(=O)[C@@H]1CCCCCCC(=O)O,22.1% [at 20.6 µM],
O=C1NC(=O)[C@H]2[C@@H]1[C@@H]1C=C[C@H]2C1,18.2%,
CO[C@H]1C[C@H](O[C@@H]2/C(C)=C/C[C@@H]3C[C@@H](C[C@]4(CC[C@H](C)[C@@H](C5CCCCC5)O4)O3)OC(=O)[C@@H]3C=C(C)/C(=N/O)[C@H]4OC/C(=C\C=C\[C@@H]2C)[C@]43O)O[C@@H](C)[C@@H]1O,13.2%,
